# Laboratory results published in paper PMC7819943, “Rice protein-binding microarrays: a tool to detect cis-acting elements near promoter regions in rice”.
# Over roughly 68,000 sequences, “fluorescence intensity (a.u.)” has its median near 9,100; the highest 2% begin near 16,000. The sample holds the highest values, similar sequences and a random draw of the others, so the mix is not that of the screen.
# Molecular target: OsWRKY34 (Oryza sativa, UniProt Q0JBA9 1-250)
# Test: protein-binding microarray (RPBM); PBS, 2% BSA, 51.3 ng/ul salmon testes DNA, 50 uM zinc acetate, 200 nM TF, 25 C, 1 h; high values mean tight binding
# Settings: protein: recombinant; tags: N-terminal polyhistidine and DsRed monomer fusion (pET32a); label: CyDye5-dUTP incorporated in the synthesized complementary strand; 3' TTTTT single-stranded linker to array surface; dsDNA, one strand shown
# How it was run: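 Transcription factors, each fused N-terminally to a polyhistidine tag and DsRed, were expressed in E. coli BL21-CodonPlus and purified on Ni–NTA. A custom Agilent array was made double-stranded by primer extension with Cy5-dUTP and blocked with 2% BSA. It was incubated with 200 nM protein in PBS, 2% BSA, salmon testes DNA and 50 µM zinc acetate at 25 °C for 1 h, then washed. The binding signal is per-feature fluorescence intensity (arbitrary units) read on an Axon 4000B scanner.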
# OsWRKY34, sequence (Q0JBA9 entry or part of it): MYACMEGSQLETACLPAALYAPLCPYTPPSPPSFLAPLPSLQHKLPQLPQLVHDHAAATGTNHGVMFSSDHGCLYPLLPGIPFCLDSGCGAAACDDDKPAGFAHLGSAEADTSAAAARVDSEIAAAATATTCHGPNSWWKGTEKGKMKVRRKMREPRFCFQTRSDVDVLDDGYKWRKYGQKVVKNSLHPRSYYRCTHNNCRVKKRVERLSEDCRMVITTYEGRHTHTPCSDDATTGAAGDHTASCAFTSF
row,Sequence,binding signal
1,GAGGGGAGGGAGAGGTCGGAGATGGTTACCGGTGGGGAAGCGGAGTCACCTAGTGCAG,12300 fluorescence intensity (a.u.)
2,TGGCGGCGTGGAGCCGCGAGGGCGGTGGCGGCGGGGAGTTCGGAGTCACCTAGTGCAG,10400 fluorescence intensity (a.u.)
3,TCACGTTCAACGTTTGACTGTTCGTCTTATTTAAAATTTTCGGAGTCACCTAGTGCAG,8400 fluorescence intensity (a.u.)
4,GGTTTCCGTGGTGGGCCGGTTTGGGCTTTTCTTTTTTACACGGAGTCACCTAGTGCAG,18500 fluorescence intensity (a.u.)
5,GCGGCCGGCCGAGGGGTGGGAGCCGTCCGATCGCGGCGCGCGGAGTCACCTAGTGCAG,8550 fluorescence intensity (a.u.)
6,TCTTTTGTCACATCTTTATAATATTGCCCATGGCACATACCGGAGTCACCTAGTGCAG,8490 fluorescence intensity (a.u.)
7,GGTTTGGTGGCGGAAAAGGTGGAGGCCTAGGTGGTGGTGGCGGAGTCACCTAGTGCAG,8660 fluorescence intensity (a.u.)
8,ACCGTCGTCAGCAACGCCGCTACTGCCACTGCAATTGCCGCGGAGTCACCTAGTGCAG,8320 fluorescence intensity (a.u.)
9,ATATCTCACTTTGACTGCTTGTTGTTATCGTTCTTTTATACGGAGTCACCTAGTGCAG,12000 fluorescence intensity (a.u.)
10,GCGATGTCGGTGTGTGGGTGGTGGTATATTTTTCCTTTTTCGGAGTCACCTAGTGCAG,18000 fluorescence intensity (a.u.)
11,AGACCAAGCCATATCACCTTATGTAATTTCTTTATGTGCTCGGAGTCACCTAGTGCAG,9010 fluorescence intensity (a.u.)
12,TGGGGTTTTCAGCTTGCCAATGCTGCATTATCTTCTTTTTCGGAGTCACCTAGTGCAG,17200 fluorescence intensity (a.u.)
13,AACCACCACAAGCCGTTAACCCCGTTGTTTACCTCCTCCTCGGAGTCACCTAGTGCAG,8190 fluorescence intensity (a.u.)
14,CTCGTCGTCGCCTCCGCTCCTTGCGCCATCTCGCGGCGCCCGGAGTCACCTAGTGCAG,9480 fluorescence intensity (a.u.)
15,TTCTTTTTCGTTTTCTTCTCATTCTTCTTTTTTTTCCTTTCGGAGTCACCTAGTGCAG,14300 fluorescence intensity (a.u.)
16,CCTGTGTGTTGGTGCTGTCGGTATGTGGGTGGTGGTATTTCGGAGTCACCTAGTGCAG,14600 fluorescence intensity (a.u.)
17,GGAGGTGGTGGCGCTGCCTCGGGGCCCCTCGCCTGGGAGGCGGAGTCACCTAGTGCAG,9800 fluorescence intensity (a.u.)
18,CGTTGACTTTTTTAAATATATTTAGCAGTTCGTCTTATTACGGAGTCACCTAGTGCAG,16500 fluorescence intensity (a.u.)
19,GCTGCCCCTTGTACTTACTTCTATCATCTTTCTTCCCACACGGAGTCACCTAGTGCAG,8880 fluorescence intensity (a.u.)
20,GCCTCGTCCACTCCACCACGCCGCCGAAAGCCGCAACTCTCGGAGTCACCTAGTGCAG,9580 fluorescence intensity (a.u.)
21,TCTACTTTTCTCCACTCTTTTGCTATAGGGGCTGGGGTGGCGGAGTCACCTAGTGCAG,14200 fluorescence intensity (a.u.)

row,Sequence,binding signal
1,CTGTGGTGGTGTGCATACGGGTTGGGGTGGAGGGCTGCTCCGGAGTCACCTAGTGCAG,17900 fluorescence intensity (a.u.)
2,CGTAGGTAAGTAGGGTTATTATAGTTATTTGTGTATATATCGGAGTCACCTAGTGCAG,9300 fluorescence intensity (a.u.)
3,ATCTATCACCATCTCTCCTTGATCTTGTGCACCTTACAAACGGAGTCACCTAGTGCAG,16800 fluorescence intensity (a.u.)
4,CCATGGCGGGGTGTATTGTTGTTGTATTTGGGGTTCTGGTCGGAGTCACCTAGTGCAG,19200 fluorescence intensity (a.u.)
5,TGGGGATGTGTTGTGGTGAGCTGGAAAGTGCAAACTGGTTCGGAGTCACCTAGTGCAG,9630 fluorescence intensity (a.u.)
6,CCATCAGTTGACCATGTGTTGACCGTTAACTCTCAAGTAACGGAGTCACCTAGTGCAG,9190 fluorescence intensity (a.u.)
7,GGTGGTCTTCTTTTTTTGCGGTGGAGTTGGATTTGGGTTGCGGAGTCACCTAGTGCAG,13000 fluorescence intensity (a.u.)
8,GGATTTTAAGTTTTTACTTGCACTGTTTGACCATTCGTCTCGGAGTCACCTAGTGCAG,9200 fluorescence intensity (a.u.)
9,CCTTTGTTCTTGCCGTCTCTTTTTTTTTTTTACAGAAGAACGGAGTCACCTAGTGCAG,14600 fluorescence intensity (a.u.)
10,TGGTTTTATGTGTGAGTTGGGGTAGTGGCGTTGGTAGGTTCGGAGTCACCTAGTGCAG,11700 fluorescence intensity (a.u.)
11,TGACATTTAAATTCTGTTTCTCTCTTTGTGTTTTAGTTCCCGGAGTCACCTAGTGCAG,9720 fluorescence intensity (a.u.)
12,GCAGCATCACCCGCAGCCGCCGCCGCCGCCGCCATGGACTCGGAGTCACCTAGTGCAG,10100 fluorescence intensity (a.u.)
13,GGCCCTGAGCTCTCTCTTGCTGCTTCTTTTAATGGGTTTTCGGAGTCACCTAGTGCAG,9680 fluorescence intensity (a.u.)
14,TTAGCACATGTTTGACCGTTCGTCTTATTCAAAAACTTTTCGGAGTCACCTAGTGCAG,12600 fluorescence intensity (a.u.)
15,CTCGTTATATCTATTATAAATTTTTTAATATACATGTTATCGGAGTCACCTAGTGCAG,9040 fluorescence intensity (a.u.)
16,GAAATGTCAAATATTTGTTAAAAAGTCAACGGCGTCATACCGGAGTCACCTAGTGCAG,11900 fluorescence intensity (a.u.)
17,CCACACTCCTCGCTCGCCTGCCTCTCTGTTCTTAATTAGCCGGAGTCACCTAGTGCAG,8750 fluorescence intensity (a.u.)
18,TAGCTACCTAAGCTTAGCTCACATTCTTCTCGCTTTCTCACGGAGTCACCTAGTGCAG,12000 fluorescence intensity (a.u.)
19,AATGTATTTGTCTTATGTTAAATATATTACTACTCTTTTTCGGAGTCACCTAGTGCAG,8080 fluorescence intensity (a.u.)
20,GTGGGCATGATTTTCTTCTGTTTTCTCGTTTTAATTTTTTCGGAGTCACCTAGTGCAG,20100 fluorescence intensity (a.u.)
21,AATGGTCAAACGTTGGATAAAAAGTCAACGGCGTCATACACGGAGTCACCTAGTGCAG,14700 fluorescence intensity (a.u.)
